Screening data from PubChem BioAssay.
This is a sample that favours compounds with a hit; in the whole collection about 2.8% have one here.
POLK inh: inhibitors of human DNA polymerase kappa | Q9UBT6 | purified Pol kappa, fluorescent DNA synthesis assay, 10 min | Potency, µM (series often up to 107 µM), inactives show at the top dose activity, negative = inhibition, most hits filed as inhibitors | actives 0.53% (n = 400,000) | AID 588579; note: potency is the fitted concentration of half-maximal effect; % is set by controls: 0 for no effect and ±100 for the full control effect
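Inhibition of 10 nM Pol kappa is measured by a fluorescent read-out at 0 and 10 min following addition of 50 nM substrate (final), with a 15-min room-temperature compound preincubation.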
Pol beta inh: blocks human DNA polymerase beta activity. Potency, µM (titrated, usually from 114 µM), inactives show top-dose activity change, negative = inhibition, hits mostly inhibitors. AID 485314. P06746. actives 1.3% (n = 340,000). Pol beta primer extension/strand displacement, fluorescence kinetic; note: potency is the fitted concentration of half-maximal effect; % is set by controls: 0 for no effect and ±100 for the full control effect
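Pol beta (10 nM) was preincubated with compound for 15 min at room temperature. The reaction was then started with 50 nM substrate and read immediately and after a further 10 min at room temperature.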
Pol iota inh: inhibitors of human DNA polymerase iota; actives 1% (n = 390,000); Potency, µM (titrated, usually from 115 µM), for inactives: at the top dose activity, negative = inhibition, most hits filed as inhibitors; Pol iota fluorescent replication assay, 10 min; note: potency is the fitted concentration of half-maximal effect
Target sequence (Q9UNA4 whole entry, looked up): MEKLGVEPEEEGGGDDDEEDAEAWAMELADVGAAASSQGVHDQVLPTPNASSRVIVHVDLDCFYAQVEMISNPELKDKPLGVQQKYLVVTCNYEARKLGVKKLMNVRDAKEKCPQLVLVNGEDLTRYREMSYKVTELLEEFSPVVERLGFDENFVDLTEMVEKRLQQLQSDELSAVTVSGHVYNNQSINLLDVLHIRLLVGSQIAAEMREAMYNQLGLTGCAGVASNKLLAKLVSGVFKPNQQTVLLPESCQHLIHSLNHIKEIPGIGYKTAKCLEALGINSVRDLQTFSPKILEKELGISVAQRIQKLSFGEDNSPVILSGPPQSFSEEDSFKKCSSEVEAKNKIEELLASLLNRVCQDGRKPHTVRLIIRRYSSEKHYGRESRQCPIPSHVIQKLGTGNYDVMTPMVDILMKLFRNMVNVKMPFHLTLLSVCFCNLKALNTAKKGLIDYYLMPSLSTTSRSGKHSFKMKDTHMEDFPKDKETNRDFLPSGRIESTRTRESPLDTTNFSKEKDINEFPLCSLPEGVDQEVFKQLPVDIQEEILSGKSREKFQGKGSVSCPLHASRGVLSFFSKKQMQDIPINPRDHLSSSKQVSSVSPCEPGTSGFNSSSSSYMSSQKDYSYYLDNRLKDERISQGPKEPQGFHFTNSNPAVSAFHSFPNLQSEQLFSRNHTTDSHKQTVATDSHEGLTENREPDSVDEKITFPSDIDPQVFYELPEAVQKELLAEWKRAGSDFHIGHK
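Pol iota at 10 nM preincubated 15 min with compounds at room temperature; reaction started with fluorescent substrate, 50 nM final. Fluorescence read kinetically at 0 and 10 min; buffer-only wells as negative control.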
WRN inhibitor: inhibitors of human WRN helicase; WRN helicase unwinding, fluorescent forked duplex, kinetic; Potency, µM (doses to about 114 µM), for the others: at the top dose activity change, negative = inhibition, actives largely listed as inhibitors; actives 0.46% (n = 360,000); note: potency is the fitted concentration of half-maximal effect; % is set by controls: 0 for no effect and ±100 for the full control effect; nearly all actives have a fitted effect of over 55% in size
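Kinetic red-fluorescence monitoring (525/598 nm) tracks WRN helicase activity after 100 nM fluorophore-quencher forked duplex and 2 mM ATP are added to 20 nM enzyme pretreated 15 min at room temperature with compound.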
PI5P4K alpha inh: PI5P4K alpha (human) kinase inhibition | actives 1.2% (n = 330,000) | PI5P4Kalpha enzyme, ADP-Glo luminescence, 60 min; stronger effect = lower value | max response, % | P48426; active = max response of -50% or lower; inconclusive = between -30% and -50%; inactive = -30% or higher; note: value at the top dose of about 77 µM; % is set by controls: 0 for no effect and ±100 for the full control effect
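qHTS, 1536-well: enzyme/substrate mix, compound by pin tool, 5 microM ATP final; RT 60 min; ADP-Glo reagents 1 (45 min) then 2 (30 min); luminescence.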
POLH inh: inhibitors of human DNA polymerase eta | actives 1.2% (n = 390,000) | recombinant Pol eta, fluorescent DNA replication assay | Q9Y253 | Potency, µM (highest dose often 114 µM), inactives show at the top dose activity change, negative = inhibition, actives largely listed as inhibitors; note: potency is the fitted concentration of half-maximal effect; % is set by controls: 0 for no effect and ±100 for the full control effect
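Pol eta (10 nM) was preincubated with compounds for 15 min at room temperature, after which fluorescent replication substrate (50 nM final) was added to start the reaction. Fluorescence was read kinetically at 0 and 10 min.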
* marks the source's active call; other numbers are inactive results; ? = inconclusive; · = no result shown; ! = a repeat was not active; [ ] = dose if it differs, or a comment. Unless noted, calls come from the whole dose curve; as a rule, active = well fitted curve in the direction sought with a large enough effect; inconclusive = small, poorly fitted or top-dose-only effect, or another doubt; inactive = no such curve, though single readings can be large; an effect the other way counts as inactive or inconclusive.

SMILES	POLK inh	Pol beta inh	Pol iota inh	WRN inhibitor	PI5P4K alpha inh	POLH inh
COc1cccc(/C=C2\Oc3cc(OCC(=O)N4Cc5ccccc5C[C@H]4C(=O)O)ccc3C2=O)c1	-31%	2%	?	-9%[11.6 µM]	?	50µM*
O=C1c2cccc3c(O)ccc(c23)C(=O)N1Cc1ccco1	?	?	20µM*	?	?	32µM*
CCOC(=O)CS(=O)(=O)c1nc(-c2ccccc2)cc(C(F)(F)F)n1	-20%	1%	-16%	56µM*	0	-2%
Cn1c(SCC(=O)c2ccc(O)c(O)c2)nnc1-c1ccccc1	-37%	5%	?	-8%[11.6 µM]	-3	-26%
Cn1nc(-c2ccc(Cl)cc2)c2cc(C(=O)NCCCN3CCCC3)sc21	-25%	50µM*	?	59%	6	9%
O=C(CCCOc1ccc(Cl)cc1Cl)Nc1ccccc1C(=O)O	-18%	10%	28%	-7%	-1	-12%
CCOc1ccccc1CN1CCN(S(=O)(=O)CC)CC1	-9%	-1%	19%	2%	·	3%
Cc1cc(=O)[nH]c(=O)n1Cc1ccccc1	?	20%	?	?	-84*	?
CCOC(=O)C1CCN(c2ncnc3c2cnn3-c2ccc(OC)cc2)CC1	-23%	50µM*	11%	-19%	·	-7%
CCCNc1nc(Nc2ccc([N+](=O)[O-])cc2)nc(N2CCOCC2)n1	11%	·	17%	·	·	·
Nc1nc(-c2cc(O)ccc2[N+](=O)[O-])cc(-c2ccccc2)c1[N+](=O)[O-]	-5%	-9%	?	-13%[11.6 µM]	-26	89µM*
Cc1ccc2c(c1)C1OCCC1C1N2C(=O)C2C(C(=O)O)C3C=CC21O3 (stereo unspecified)	-30%	40µM*	?	-14%	·	?
CCOC(=O)C1(Cc2ccc(OC)cc2)CCN(C(=O)C2=CCCC2)CC1	6%	14%	15%	10%	-94*	-17%
O=C(C=Cc1ccccc1)CC(c1ccccc1)N1CCOCC1 (stereo unspecified)	-9%	·	20µM*	-10%[11.6 µM]	1	?
COc1ccc(S(=O)(=O)Nc2cccc(S(=O)(=O)N3CCCCCC3)c2)cc1	-7%	20%	-2%	-14%	2	-17%
Cc1nnc(N/N=C/c2ccc([N+](=O)[O-])cc2)n1N	-11%	0%	?	-2%[11.6 µM]	-8	-5%
NC(=O)CC1Nc2cccc3cccc(c23)NC1=O (stereo unspecified)	-24%	6.3µM*	?	-28%	?	?
Cc1ccc(C(=O)Nc2ccc(S(=O)(=O)O)c3cc(S(=O)(=O)O)cc(S(=O)(=O)O)c23)cc1NC(=O)c1cccc(NC(=O)Nc2cccc(C(=O)Nc3cc(C(=O)Nc4ccc(S(=O)(=O)O)c5cc(S(=O)(=O)O)cc(S(=O)(=O)O)c45)ccc3C)c2)c1	0.032µM*!	0.89µM*	1.4µM*	·	·	0.22µM*
CN(C)c1ncc2nc(-c3cccs3)c(=O)n(Cc3cccs3)c2n1	-4%[60.1 µM]	·	·	·	·	·
COc1ccc(C(=O)NC(=S)Nc2ccc(S(=O)(=O)Nc3cc(OC)ncn3)cc2)cc1	-14%	39%	-2%	-20%	6	-1%
O=C(O)c1cc(-c2ccc(/C=N/N3C(=O)C4C5C=CC(C6CC56)C4C3=O)o2)ccc1Cl (stereo unspecified)	-8%	40µM*	34%	-1%[11.6 µM]	-16	?
c1ccc(SSc2ccccn2)nc1	-11%	·	?	22µM*	-23	-4%
Nc1c2c(nc3ccccc13)CSCC2	-8%	·	59%	1%	0	-11%
COCCn1cnc2c(c1=O)c1nc3ccccc3nc1n2/N=C/c1ccco1	9%	26%	12%	6%	-2	34%
COc1cccc(NC(=O)Cn2c(=O)n(CCc3cccc(C)c3)c(=O)c3ccccc32)c1	-27%	-16%	89µM*	·	·	-6%
SMILES	POLK inh	Pol beta inh	Pol iota inh	WRN inhibitor	PI5P4K alpha inh	POLH inh
O=C(Nc1ccsn1)c1ccc(Cl)cc1Cl	-17%	11%	15%	-2%	4	-2%
COc1ccc(OC)c(/C=C/c2c3ccccc3cc[n+]2C)c1	-20%	·	44%	·	·	·
O=C(O)c1ccc(-c2ccc(/C=N/Nc3ccc([N+](=O)[O-])cc3)o2)cc1	-21%	?	-18%	?	-55*	50µM*
CCN(CC)CCn1c2ccccc2c2cnc(N=CN(C)C)c(C#N)c21	-33%	20µM*	?	-8%	0	?
COc1ccc(NC(=O)c2ccc3c(=O)n4nc(Nc5ccccc5C)sc4nc3c2)cc1	-13%[60.1 µM]	4µM*	-11%	·	·	?
Cc1ccc(C(=O)N2CCC(c3c[nH]c4ccccc34)(c3c[nH]c4ccccc34)CC2)cc1	-3%	12%	14%	·	·	-20%
COc1ccc(CN2C(=O)N(c3ccc(OC)cc3)C(=O)C2CC(=O)Nc2ccccc2)cc1 (stereo unspecified)	1%	33%	-2%	-3%	1	-1%
O=C(CN1C(=O)/C(=C/c2ccco2)SC1=S)Nc1ccc(O)c(C(=O)O)c1	?	10µM*	-41%	-1%	?	?
Cc1ccc(S(=O)(=O)N2CCCCC2)cc1NC(=O)Cn1cnnn1	-6%	11%	26%	-8%	5	-4%
Nc1ccc(Oc2ncccn2)cc1	-8%	4%	?	-6%	-22	40µM*
O=C(C(c1ccccc1)c1ccccc1)N1CCN(CCN2C(=O)c3cccc4cccc(c34)C2=O)CC1	-20%	18%	16%	-14%	1	-12%
COc1ccc(/C=C/C(=O)c2cc(C(=O)/C=C/c3ccc(OC)cc3)c(O)cc2O)cc1	6%	·	3%	·	·	·
Cc1cc(C)c(SSc2nnnn2-c2ccccc2)c(C)c1	·	·	·	4%	-80*	-5%
O=C(O)c1ccc(NCCc2ccc(Cl)cc2)c([N+](=O)[O-])c1	11%	-2%	15%	-5%	-56*	-10%
Cc1cccc(C(=O)Nc2ccc(C(=O)N/N=C/c3cccnc3)cc2)c1	-8%	18%	37%	0%	3	-14%
CCOC(=O)c1c(NC(=O)C2C3C=CC(C3)C2(C)C(=O)O)sc2c1CCCC2 (stereo unspecified)	?	22µM*	-31%	-19%[57.1 µM]	-15	20µM*
O=C(N/N=C\c1cc(Br)c(Br)o1)c1cncc(Br)c1	-1%	0%	14%	-8%	-23	0%
O=C(Nc1nnc(-c2ccc(Cl)cc2)o1)Nc1ccccc1F	8%	0%	53%	-3%	0	-20%
NS(=O)(=O)Nc1cccc2cccnc12	-7%	·	-13%	·	·	·
O=[N+]([O-])c1ccc(-c2ccc(/C=N/c3c(-c4ccco4)nc4ccccn34)o2)c(Cl)c1	·	-12%	·	·	·	·
O=C(Nc1ccc(C(=O)N2CCCCC2)cc1)c1ccccc1	-5%	·	3%	-3%	-26	3%
CC(=O)N1CCN(S(=O)(=O)c2cccc(C(=O)OCC(=O)NCc3ccccc3Cl)c2)CC1	·	·	·	5%	9	2%
